Consider 62 compounds from PubChem BioAssay AID651815 (National Center for Advancing Translational Sciences (NCATS), 2012).

Screen size: about 2,100 compounds; about 1,100 (52%) were called active. Not shown: some 29% with an inconclusive outcome. Calls follow the shape of the dose curve; as a rule, active = well fitted inhibition curve with a large enough effect; inconclusive = small, poorly fitted or top-dose-only effect; inactive = no such curve, though single readings can be large or run the other way. So high a share suggests a set chosen from earlier hits. Some of the results follow.
Potency is read from the fitted curve at half-maximal effect.

DNA dC->dU-editing enzyme APOBEC-3F (Homo sapiens), sequence (Q8IUX4 whole entry, looked up): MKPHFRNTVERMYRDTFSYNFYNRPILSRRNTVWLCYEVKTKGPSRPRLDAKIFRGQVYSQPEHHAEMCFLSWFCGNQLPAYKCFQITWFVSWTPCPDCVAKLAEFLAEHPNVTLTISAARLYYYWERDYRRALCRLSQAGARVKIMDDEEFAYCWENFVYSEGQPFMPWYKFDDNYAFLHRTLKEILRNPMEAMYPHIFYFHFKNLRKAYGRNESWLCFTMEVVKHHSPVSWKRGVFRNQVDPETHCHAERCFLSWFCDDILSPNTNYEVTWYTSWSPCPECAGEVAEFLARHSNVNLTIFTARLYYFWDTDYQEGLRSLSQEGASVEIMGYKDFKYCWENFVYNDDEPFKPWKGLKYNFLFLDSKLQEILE

This experiment deals with DNA dC->dU-editing enzyme APOBEC-3F (Homo sapiens) (UniProt Q8IUX4). As to the kind of experiment: qHTS for inhibitors of Vif-A3F interactions: Cherry picks counterscreen. Also: nearly all actives have a fitted effect of over 65% in size. The conditions noted are these: HeLa A3F-eYFP/Vif cells, eYFP fluorescence, 24 h; series mostly up to 46.1 µM. An excerpt:
The recent discovery and characterization of host restriction factors, which provide a potent defense to invading retroviruses, has provided new targets for antiviral drug development. APOBEC3G (A3G) and APOBEC3F (A3F) are potent cytidine deaminases that block HIV-1 replication; HIV-1 expresses the Vif protein, which counteracts A3G and A3F by binding to them and inducing their proteasomal degradation. The Vif-A3G and Vif-A3F interactions provide two potential targets for development of small molecules which can interfere with the ability of Vif to degrade A3G or A3F. […] To identify inhibitors that can interfere with Vif mediated degradation of A3G and A3F, we have developed Hela cell lines that stably express A3G or A3F tagged with eYFP at the C-terminal end (A3G-eYFP or A3F-eYFP, respectively) and Vif. In the absence of an inhibitor, Vif induces degradation of A3G-eYFP and A3F-eYFP, and the cells are not fluorescent. In the presence of an inhibitor, it is expected that Vif will be unable to degrade A3G-eYFP and/or A3F-eYFP, resulting in an increase in yellow fluorescence. In this counterscreen assay, Vif A3F was screened against the cherry picks ordered from the MLSMR. NIH Chemical Genomics Center [NCGC] NIH Molecular Libraries Probe Centers Network [MLPCN] MLPCN Grant: MH093245 Assay Submitter (PI): Vinay Pathak, National Cancer Institute
A3F-Vif cells were harvested from T225 flask and resuspended in phenol free OPTI-MEM medium with 5% FBS. Then 5 uL of 140,000 cells/mL resuspended cells was dispensed into each well of low base Aurora COC 1,536-well plates (black walled, clear bottom) using a Multidrop Combi dispenser. After overnight culture at 37 deg C with 5% CO2, a total of 23 nL of compounds at 5 selected concentrations from the NPC or positive control (2 mM stock of MG132) in DMSO was transferred to each well of the assay plate using a pintool (Kalypsys, San Diego, CA), and the plates were further incubated at 37 deg C with 5% CO2 for 24 hours. After that, the plates were measured on Acumen Explorer (TTP Lab Tech). The fluorescence was detected by 488 nm/Ex and […].
`CN1/C(=C\C=C2C(=O)NC(=O)NC2=O)C(C)(C)c2ccccc21`: the Potency was 4.11 µM (active).

Consider `COc1ccc(-n2cnc3cc(C(=O)N4CCC5(CC4)OCCO5)ccc32)cc1`, for which the Potency was 17.7 µM (active).

`COC(=O)C1=C(C)N(Cc2ccco2)C(=O)/C1=C\c1ccc(N(C)C)cc1`: the Potency was 6.51 µM (active).

In the case of `O=C1NC(=O)N(c2ccc3c(c2)OCO3)C(=O)/C1=C/c1ccc(N2CCCCC2)o1`, the Potency was 20.6 µM (active).

Turning to `O=[N+]([O-])c1ccc(N2CCOCC2)c2c1no[n+]2[O-]`, the Potency is 15.8 µM (active).

For `COc1ccc(-c2ccc(OC)c(OC)c2OC)cc1`, the Potency is 3.96 µM (active).

`CC/C(=N\NC(=O)c1ccccc1O)c1c(O)n(Cc2ccccc2)c(=O)[nH]c1=O`: the Potency was 18.4 µM (active).

As for `Cc1cccc(CN2CCCC(C(=O)c3cccc(OC(C)C)c3)C2)n1` (configuration not stated), the Potency result is “inactive”.

Take `CN1C(=O)/C(=C\c2ccc(N3CCCCC3)o2)C(=O)NC1=S`: the Potency is 17.7 µM (active).

Turning to `CCN(CC)c1ccc(C=C2C(=O)N(C)C(=S)N(C)C2=O)o1`, the Potency is 0.314 µM (active).

Turning to `CCCCn1c(O)c(/C=C2/C=CC=N2)c(=O)[nH]c1=O`, the Potency was 12.5 µM (active).

Turning to `Cc1cc(N2CCCC2)ccc1C=C(C#N)C#N`, the Potency is 20.6 µM (active).

Regarding `O=C1NC(=S)SC1=Cc1ccc(N(CCCl)CCCl)cc1`, the Potency was 17.7 µM (active).

In the case of `CC(C)c1ccc(N2C(=O)NC(=O)/C(=C\C=C\c3ccco3)C2=O)cc1`, the Potency was 17.7 µM (active).

As for `CN(C)c1ccc(C(=O)c2ccc(N(C)C)cc2)cc1`, the Potency is 0.994 µM (active).

Turning to `CN1C(=O)/C(=C/c2ccc(N3CCCCCC3)o2)C(=O)NC1=S`, the Potency is 4.44 µM (active).

Consider `Cc1ccc(N2C(=O)NC(=O)/C(=C\C=C\c3ccco3)C2=O)cc1C`, for which the Potency was 5.8 µM (active).

For `Cc1c(Cl)cccc1NC(=O)c1oc2ccc(S(=O)(=O)N3CCC4(CC3)OCCO4)cc2c1C`, the Potency is 16.4 µM (active).

`CC(=O)Nc1cccc(-c2ccnc3c2CC(C(=O)NCc2ccco2)O3)c1` (configuration not stated): the Potency was 4.44 µM (active).

`CCOc1ccc(CNC(=O)c2cccc(Nc3nc4ccccc4n4nnnc34)c2)cc1OC`: the Potency was 16.4 µM (active).

For the compound `Cc1cc(N(CCCl)CCCl)ccc1C=Cc1ccncn1`, the Potency was 16.4 µM (active).

Consider `CN(C)c1ccc(/C=C/C=C2/C(=O)NC(=O)N(c3ccccc3)C2=O)cc1`, for which the Potency was 23.1 µM (active).

For `Cc1cccc(-n2c(/C=C/c3ccc([N+](=O)[O-])o3)nc3ccccc3c2=O)c1`, the Potency is 8.2 µM (active).

For `COc1ccc(-n2c(/C=C/c3ccc(O)c(OC)c3)nc3ccccc3c2=O)cc1`, the Potency was 16.4 µM (active).

On to `COc1ccccc1-n1c(/C=C/c2ccc(O)cc2)nc2ccccc2c1=O`, for which the Potency entry is “inactive”.

Consider `O=Cc1c(C(=O)O)n(Cc2ccc(Cl)cc2)c2ccccc12`, for which the Potency was 13 µM (active).

As for `C=C1C(=O)OC2C1CCC(C)C1(O)C=CC(=O)C21C` (configuration not stated), the Potency is 5.59 µM (active).

Turning to `NC(=Nc1ccccc1)NN=Cc1c[nH]c2ccccc12`, the Potency was 3.14 µM (active).

For the compound `CCCCNC(=O)/C(C#N)=c1\s/c(=C\c2ccccc2OC(F)F)c(=O)n1CCCOC`, the Potency was 9.2 µM (active).

For `CCS(=O)(=O)N1N=C(c2cccc(NS(C)(=O)=O)c2)CC1c1ccccc1` (configuration not stated), the Potency is 23.1 µM (active).

With `CCN(CC)c1ccc(N=Cc2c(O)n(CCC3=CCCCC3)c(=O)[nH]c2=O)cc1`, the Potency is 16.4 µM (active).

As to `COCCCn1c(=O)/c(=C\c2ccccc2OC(F)F)s/c1=C(/C#N)C(=O)NCCOC`, the Potency was 18.4 µM (active).

Take `Cc1ccccc1-n1c(/C=C/c2ccc(N(C)C)cc2)nc2ccccc2c1=O`: the Potency is 4.11 µM (active).

Regarding `Cc1cccc(-n2c(/C=C/c3c(C)[nH]c4ccccc34)nc3ccccc3c2=O)c1`, the Potency is 18.4 µM (active).

Regarding `O=C1NC(=O)N(Cc2ccc(F)cc2)C(=O)/C1=C\C=C\c1ccco1`, the Potency was 23.1 µM (active).

Consider `O=c1[nH]c(=O)n(Cc2ccccc2Cl)c(O)c1/C=C1/C=CC=N1`, for which the Potency is 18.4 µM (active).

As to `COCCCNC(=O)c1c(NC(=O)c2ccco2)n(Cc2ccccc2)c2nc3ccccc3nc12`, the Potency entry is “inactive”.

In the case of `CN1C(=O)C(=Cc2ccc(N3CCCCC3)o2)C(=O)N(C)C1=S`, the Potency is 3.66 µM (active).

On to `CN1C(=O)C(=Cc2ccc(N3CCOCC3)o2)C(=O)N(C)C1=S`, for which the Potency is 8.2 µM (active).

Regarding `Cc1cccc(-n2c(O)c(/C=C/C=Nc3ccccc3)c(=O)[nH]c2=O)c1`, the Potency is 4.61 µM (active).

On to `CCN(CC)c1ccc2c(cc1=O)[C@@H](NC)CCc1cc(OC)c(OC)c(OC)c1-2`, for which the Potency was 1.4 µM (active).

Take `CCCCn1c(O)c(C(=O)/C=C/c2c[nH]c3ccccc23)c(=O)[nH]c1=O`: the Potency was 17.7 µM (active).

Consider `Nc1ccc2c3c(cccc13)-c1ccccc1-2`, for which the Potency was 4.61 µM (active).

`CC1=CC(=Cc2sc3ccccc3[n+]2C)C=C(C)O1`: the Potency is 10.3 µM (active).

Consider `CCN(CC)c1ccc(/C=C2\C(=O)NC(=S)N(C)C2=O)o1`, for which the Potency is 0.559 µM (active).

As for `CCC(C)N1C(=O)/C(=C\c2ccc(N3CCCCCC3)cc2)C(=O)NC1=S` (configuration not stated), the Potency result is “inactive”.

Consider `O=c1[nH]c(CN2CC=C(c3ccccc3)CC2)nc2scc(-c3ccccc3)c12`, for which the Potency is 18.4 µM (active).

With `CC(=O)O[C@@]12CO[C@@H]1C[C@H](OC1OCC(O)C(O)C1O)[C@@]1(C)C(=O)[C@H](O)C3=C(C)[C@@H](OC(=O)[C@H](O)[C@@H](NC(=O)c4ccccc4)c4ccccc4)C[C@@](O)([C@@H](OC(=O)c4ccccc4)C12)C3(C)C` (some centres not stated), the Potency is 4.44 µM (active).

For `O=c1c2ccccc2nc(/C=C/c2ccc([N+](=O)[O-])o2)n1-c1ccc(O)cc1`, the Potency is 11.2 µM (active).

As to `Cn1cccc1/C=C1\C(=O)NC(=O)N(Cc2ccccc2Cl)C1=O`, the Potency was 13 µM (active).

Regarding `CC(C)c1ccc(N2C(=O)NC(=O)/C(=C/C=C/c3ccco3)C2=O)cc1`, the Potency is 14 µM (active).

Take `CCN(CC)c1ccc(/C=C2\C(=O)NC(=S)N(c3ccc(OC)cc3OC)C2=O)o1`: the Potency was 23.1 µM (active).

As for `COc1cc(C2C(C#N)=C(N)Oc3cc(O)ccc32)cc(OC)c1OC` (configuration not stated), the Potency was 3.53 µM (active).

In the case of `CN1C(=O)C(=Cc2ccc(N3CCOCC3)o2)C(=O)N(C)C1=O`, the Potency was 6.51 µM (active).

On to `C=CCn1c(O)c(C(C)=Nc2ccc(N(CC)CC)cc2)c(=O)[nH]c1=O`, for which the Potency was 11.2 µM (active).

Turning to `N#CC1=C(N)Oc2c(c(=O)sc3ccccc23)C1c1cccnc1` (configuration not stated), the Potency is 3.14 µM (active).

On to `Cc1cc(/C=C2\C(=O)NC(=O)N(c3ccc(Br)cc3)C2=O)c(C)n1C`, for which the Potency result was “inactive”.

Consider `O=C1NC(=O)N(c2ccc3c(c2)OCO3)C(=O)/C1=C\c1ccc(N2CCCCC2)o1`, for which the Potency was 18.4 µM (active).

Consider `CN1CCN(c2ccc(/C=C3\C(=O)NC(=S)N(c4cccc(Br)c4)C3=O)o2)CC1`, for which the Potency is 23.1 µM (active).

Consider `COc1cccc(C2=CC(c3cc(Br)ccc3F)n3nnnc3N2)c1` (configuration not stated), for which the Potency is 1.46 µM (active).

Regarding `CCN(CC)c1ccc(N=Cc2c(O)n(Cc3ccccc3)c(=O)[nH]c2=O)cc1`, the Potency is 20.6 µM (active).

Turning to `CC(=O)OC1C2(CC3N4C(=O)C5(CO)SSC4(CC31O)C(=O)N5C)OC(C)C(C)(C)C2=O` (configuration not stated), the Potency is 3.53 µM (active).
